Screening results deposited in PubChem BioAssay by National Center for Advancing Translational Sciences (NCATS).
gsp antagonist – gsp mutant antagonism; gsp-mutant cells, cAMP HTRF, 30 min; AID 624288; Potency, µM (titrated, usually from 76.9 µM), for the others: at the top dose activity change, negative = inhibition, hits mostly inhibitors; hit rate 0.4% among 340,000; calls by dose curve; cell line not stated here;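 further: intracellular cAMP measured with PDE inhibitor Ro 20-1724 present during compound exposure; potency means the concentration at half of the fitted maximal effect; on the % scale 0 is the no-effect control and ±100 the full control effect; nearly all actives have a fitted effect of over 65% in size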
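Cells in G418 medium, seeded 16-24 h, 37C; buffer exchange to DPBS + 1 mM CaCl2, 0.5 mM MgCl2, 0.05% BSA; cpds in DMSO + […] (300 uM stock), 30 min 37C; HTRF cAMP detection.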
TSHR antagonist – antagonists of human thyroid stimulating hormone receptor | P16473 | TSHR-expressing cells, TSH-stimulated cAMP HTRF, 2 h; active compounds read low | activity change, negative = inhibition, % at 11.5 µM | hit rate 0.2% among 330,000 | AID 504810;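 active means activity change below a set negative limit, meaning inhibition stronger than a set level, cut at about -70% in these data; inconclusive means activity change between two set negative limits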; further: on the % scale 0 is the no-effect control and ±100 the full control effect
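TSHR-expressing cells were treated with compounds, then stimulated with TSH at EC80 (4nM final) for 2 hours at 37 deg C. Cellular cAMP was measured by HTRF competition between lysate cAMP and cAMP-d2 for a cryptate-labelled anti-cAMP antibody.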
RXFP1 ag – agonists of human relaxin receptor RXFP1 | Potency, µM (series often up to 57.5 µM), inactives show at the highest dose activation, actives largely listed as activators | hit rate 0.3% among 370,000 | HEK293T-RXFP1 cAMP TR-FRET, 30 min; response scale: percent of porcine relaxin response, buffer zero | Q9HBX9; active means well fitted activation curve with a large enough effect; inconclusive means small, poorly fitted or top-dose-only effect; further: potency means the concentration at half of the fitted maximal effect; on the % scale 0 is the no-effect control and ±100 the full control effect; nearly all actives have a fitted effect of over 60% in size
Target sequence (Q9HBX9 whole entry, looked up): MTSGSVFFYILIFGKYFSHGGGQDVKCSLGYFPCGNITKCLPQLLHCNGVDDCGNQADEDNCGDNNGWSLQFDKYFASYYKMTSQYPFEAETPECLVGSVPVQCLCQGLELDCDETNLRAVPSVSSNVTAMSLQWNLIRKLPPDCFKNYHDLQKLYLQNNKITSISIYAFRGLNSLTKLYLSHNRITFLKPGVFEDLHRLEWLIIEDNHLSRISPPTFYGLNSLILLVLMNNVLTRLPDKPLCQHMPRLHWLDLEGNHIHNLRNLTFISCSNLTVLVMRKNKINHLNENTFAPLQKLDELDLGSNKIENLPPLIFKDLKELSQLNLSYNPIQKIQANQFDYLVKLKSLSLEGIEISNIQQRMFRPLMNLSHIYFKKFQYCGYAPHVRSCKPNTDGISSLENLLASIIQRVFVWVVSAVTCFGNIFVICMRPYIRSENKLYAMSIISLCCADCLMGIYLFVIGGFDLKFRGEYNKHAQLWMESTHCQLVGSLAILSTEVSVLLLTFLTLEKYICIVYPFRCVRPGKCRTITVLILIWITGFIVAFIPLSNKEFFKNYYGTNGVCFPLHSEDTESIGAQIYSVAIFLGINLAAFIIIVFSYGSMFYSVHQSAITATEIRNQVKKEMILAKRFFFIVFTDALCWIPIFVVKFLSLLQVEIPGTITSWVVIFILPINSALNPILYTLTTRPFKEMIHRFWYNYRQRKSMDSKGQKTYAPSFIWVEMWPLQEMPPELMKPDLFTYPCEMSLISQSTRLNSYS
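HEK293 cells stably expressing RXFP1, treated 30 min at 37C with compounds plus PDE4 inhibitor Ro 20174; cAMP measured by HTRF TR-FRET. Normalized to buffer and 29 nM porcine relaxin; EC50 by Hill fit.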
gsp ag – agonists of gsp mutant (McCune-Albright syndrome); gsp mutant cells, cAMP HTRF, 30 min; Potency, µM (top dose mostly 76.9 µM), for inactives: at the top dose activation (cAMP increase), usual class: activators; hit rate 0.13% among 340,000; active means well fitted activation curve with a large enough effect; inconclusive means small, poorly fitted or top-dose-only effect, or another doubt; inactive means no such curve, though single readings can be large or run the other way; cell line not stated here;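 further: phosphodiesterase inhibitor Ro 20-1724 added with compounds to block cAMP breakdown; potency means the concentration at half of the fitted maximal effect; nearly all actives have a fitted effect of over 60% in size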
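Cells stably selected in G418 were plated at 2000/well, grown 16-24 hr, then given compounds in DMSO with the PDE inhibitor […] (300 uM solution added) for 30 min at 37C; cAMP was read by HTRF.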
RXFP1 antag – antagonists of human relaxin receptor RXFP1 | Q9HBX9 | HEK293-RXFP1, relaxin-stimulated cAMP HTRF, 30 min; active compounds read low | hit rate 0.59% among 350,000 | AID 1259400 | activity change, negative = inhibition, % at 57.5 µM;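 active means activity change of -60% or lower, but not beyond a set lower limit; inconclusive means change between -60% and -40%, or beyond the set limit; inactive means change above -40%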; further: on the % scale 0 is the no-effect control and ±100 the full control effect
An asterisk follows results filed as active; ? = inconclusive; nt = no result given; [ ] = another dose, or the depositor's remark. A selection: hits, their analogues and other compounds. The true share with any hit is near 1%.

SMILES	gsp antagonist	TSHR antagonist	RXFP1 ag	gsp ag	RXFP1 antag
Cc1cc(=O)oc2cc(OCc3ccccc3)ccc12	-4%	-6	0%	7%[15.4 µM]	-3
Cc1cccc(N2CCN(CCCNC(=O)C3CCCN(c4ncnc5c4nc4n5CCCCC4)C3)CC2C)c1 (stereo not drawn)	-22%	-3	-1%	29%	6
COCCOCCn1c(/C=C/c2ccccc2)nc2ccccc21	-14%	0	8%	-3%[15.4 µM]	-38
Cc1ccccc1S(=O)(=O)Cc1ccc(C(=O)N(C)C2CCCCC2)o1	50µM*	-11	1%	?	-5
CC1(CCc2ccccc2)NC(=O)N(CC(=O)N2CC(=O)Nc3ccccc32)C1=O (stereo not drawn)	3%	-77*	-1%	-19%	-6
Cc1ccc(Cl)cc1N1CCN(CCCNC(=O)C2COc3ccccc3C2)CC1 (stereo not drawn)	nt	nt	0%	nt	3
COc1c(OC(C)=O)ccc(/C=C/c2ccc3ccccc3n2)c1[N+](=O)[O-]	25µM*	-5	2%	-25%	-33
Cc1ccc(C(=O)Nc2ccccc2C(=O)O)cc1S(=O)(=O)N1CCCCCC1	nt	nt	0%	nt	-102*
O=C(Nc1ccc(Cl)c(Cl)c1)Oc1ccc(NC(=O)c2ccco2)cc1	40µM*	1	-1%	-14%	7
CCOC(=O)N1CCN(CC(=O)Nc2ccc([N+](=O)[O-])cc2C(=O)Nc2ccccc2F)CC1	28µM*	-9	-2%	10%	2
O=C(CO)[C@@H](O)[C@H](O)[C@@H](O)CO	nt	nt	nt	nt	-3
O=C(Nc1ccncc1)c1ccc2c(c1)C(=O)N(C1CCCCC1)C2=O	22µM*	-41	0%	-38%	-11
COc1ccc(NC(=O)COC(=O)Cc2c(F)cccc2Cl)cc1	45µM*	-5	0%	?	-11
CCCCNc1nc2c(c(=O)n(Cc3ccc(Cl)c(Cl)c3)c(=O)n2C)n1C	nt	nt	6%	nt	nt
Cc1ccc(-c2nc(S(=O)(=O)c3ccc(C)cc3)c(SCC(=O)NC3CCCCC3)o2)cc1	nt	nt	-3%	nt	-5
CCOc1ccccc1OCC1CNCCO1 (stereo not drawn)	nt	nt	nt	nt	-4
O=C(O)c1ccc(NC(=S)NC(=O)c2ccc(-c3ccccc3)cc2)cc1	20µM*	-11	1%	-23%	?
Cc1ccccc1CN1C(=O)c2ccccc2Sc2ccc(C(=O)NC(C)c3ccccc3)cc21 (stereo not drawn)	nt	nt	1%	nt	-6
O=C(Nc1nc(-c2cc(F)ccc2F)cs1)c1cccc(N2C(=O)CCC2=O)c1	40µM*	-7	-1%	-6%	-40
CC(C)(C)C(=O)COC(=O)c1ccc(N)c([N+](=O)[O-])c1	13%	-2	1%	-15%	-2
Cc1cccc(NS(=O)(=O)c2cc([N+](=O)[O-])ccc2C)n1	8%	4	4%	2%[15.4 µM]	-62*
Cc1[nH]c2ccccc2c1NC(=O)CN1CCN(c2cccc(C(F)(F)F)c2)CC1	50µM*	nt	0%	-27%	8
Cc1ccc(CCNC(=O)c2c3c(nc4ccccc24)C(=O)N(C2CCCCC2)C3)cc1	nt	nt	2%	nt	-72*
Cc1cccc(N2CCN(C(=O)c3ccc(CS(=O)Cc4ccc(Cl)cc4)o3)CC2)c1C (stereo not drawn)	-25%	-6	0%	11%	-78*
Cc1cccc(OCC(=O)N(Cc2ccco2)c2c(N)n(Cc3ccccc3)c(=O)[nH]c2=O)c1	50µM*	-8	-1%	-31%	-6
SMILES	gsp antagonist	TSHR antagonist	RXFP1 ag	gsp ag	RXFP1 antag
CCOC(=O)c1c(NC(=O)C2c3ccccc3Oc3ccccc32)sc(C)c1CC	nt	nt	3%	nt	nt
CC(=O)c1ccc(NC(=O)c2cc3sccc3n2Cc2ccc(Cl)cc2)cc1	nt	nt	7%	nt	nt
CCc1ccc(N(CC)C(=O)Cn2c(=O)oc3ccccc32)cc1	nt	nt	1%	nt	-11
CCC(C)NC(=O)CN1C(=O)c2cccnc2Oc2ccc(C)cc21 (stereo not drawn)	nt	nt	0%	nt	4
Cn1c(=O)c2[nH]c(CCCc3ccc([N+](=O)[O-])cc3)nc2n(C)c1=O	8%	nt	nt	16µM*	10
COc1cc(/C=N/NC(=O)c2ccccn2)ccc1OC(=O)c1ccccc1Br	?	-34	0%	-16%[15.4 µM]	-97*
C=CCNC(=O)c1ccc(NC(=O)C2=CSCCO2)cc1	6%	-136*	-1%	-8%	1
COc1ccc(CNC(=O)CN2C(=O)COc3ccc(S(=O)(=O)Nc4ccccc4)cc32)cc1	nt	nt	1%	nt	nt
CC(C)C[C@@H]1[C@H](c2ccccc2)OC(=O)N1CCCN1CCCCCC1	nt	nt	nt	nt	-13
NC(=O)c1nsc(C(=O)N(CC(=O)NC2CCCCC2)c2cccc(F)c2)c1N	1%	-2	3%	3%[15.4 µM]	-6
Cc1nc(N2CCN(S(=O)(=O)c3ccccc3C#N)CC2)c2c(-c3ccccc3)csc2n1	?	-79*	2%	?	3
CC1(C)OC[C@@H]2O[C@@]3(C(=O)O)OC(C)(C)O[C@H]3[C@@H]2O1	nt	nt	nt	nt	14
O=C(c1ccccc1)C(CCC(CN1CCOCC1)C(=O)c1ccccc1)CN1CCOCC1 (stereo not drawn)	12%[15.4 µM]	-32	1%	13%	-68*
COc1ccc2c(c1)O[C@@H](c1cccc(C(F)(F)F)c1)[C@H](OC(=O)N[C@H]1CCCc3ccccc31)C2=O	nt	0	0%	nt	nt
O=C(CCS(=O)(=O)c1ccc(Br)cc1)NCc1ccc(F)cc1	-4%	-126*	-1%	-14%	0
Cc1ccc(-n2c(=S)[nH]c3sc4c(c3c2=O)CCC4)cc1	12%	43	13µM*	55%[15.4 µM]	-1
C=CC[n+]1c(-c2ccc(Cl)cc2Cl)csc1Nc1c(C)n(C)n(-c2ccccc2)c1=O	?	-9	0%	2%	-68*
CN(C)CCN1CCN(c2cccc(Cl)c2)C1=O	nt	nt	nt	nt	9
COC(=O)CCCCC(CCSS/C(CCO)=C(\C)N(C=O)Cc1cnc(C)nc1N)SC(C)=O (stereo not drawn)	nt	nt	nt	nt	2
Cc1ccc(C)c(CN2C(=O)c3ccccc3S(=O)(=O)c3ccc(C(=O)N4CCN(Cc5ccccc5)CC4)cc32)c1	nt	nt	-1%	nt	-17
Cc1sc2ncnc(N3CCC(C(=O)N(C)CC(=O)Nc4ccccc4Cl)CC3)c2c1C	?	-24	2%	-18%	4
CC12CCC(C(=O)N(CSC(=S)N/N=C\c3ccccc3)C1=O)C2(C)C (stereo not drawn)	4%	-5	0%	7%	15
COc1ccc(CN(C(=O)Cc2coc3ccc(C)cc23)C2CCS(=O)(=O)C2)cc1 (stereo not drawn)	nt	nt	0%	nt	-19
COC(=O)c1sc2nc(C)nc(SCC(=O)N3CCC(C(=O)O)CC3)c2c1C	0%	7	?	16µM*	5
CCCOc1ccc2c(c1)CC[C@@H]1[C@@H]2CC[C@]2(C)C(OC)CC[C@@H]12 (stereo partly drawn)	nt	nt	nt	nt	-10
